# Results published in PubChem BioAssay AID376 (PDSP, 2006).
# In all, about 2,000 compounds went through this assay and about 250 (12%) were called active. Cut-off read from the data, not from the text of the source: active = hERG blockade below about -20% or above about 20%; inactive = in between. What follows is part of a selection rich in actives, with near analogues and random picks from the rest.
# Target: Voltage-gated inwardly rectifying potassium channel KCNH2 (Homo sapiens) (UniProt Q12809)
# Test: KCNH2 potassium channel function modulators, cell-based (AID 376);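 note: 0% = buffer alone and 100% = reference blocker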
# Conditions: hERG-expressing cells, channel activity single-concentration screen; concentration not given here
# Sequence of Voltage-gated inwardly rectifying potassium channel KCNH2 (Homo sapiens) (Q12809 whole entry, looked up): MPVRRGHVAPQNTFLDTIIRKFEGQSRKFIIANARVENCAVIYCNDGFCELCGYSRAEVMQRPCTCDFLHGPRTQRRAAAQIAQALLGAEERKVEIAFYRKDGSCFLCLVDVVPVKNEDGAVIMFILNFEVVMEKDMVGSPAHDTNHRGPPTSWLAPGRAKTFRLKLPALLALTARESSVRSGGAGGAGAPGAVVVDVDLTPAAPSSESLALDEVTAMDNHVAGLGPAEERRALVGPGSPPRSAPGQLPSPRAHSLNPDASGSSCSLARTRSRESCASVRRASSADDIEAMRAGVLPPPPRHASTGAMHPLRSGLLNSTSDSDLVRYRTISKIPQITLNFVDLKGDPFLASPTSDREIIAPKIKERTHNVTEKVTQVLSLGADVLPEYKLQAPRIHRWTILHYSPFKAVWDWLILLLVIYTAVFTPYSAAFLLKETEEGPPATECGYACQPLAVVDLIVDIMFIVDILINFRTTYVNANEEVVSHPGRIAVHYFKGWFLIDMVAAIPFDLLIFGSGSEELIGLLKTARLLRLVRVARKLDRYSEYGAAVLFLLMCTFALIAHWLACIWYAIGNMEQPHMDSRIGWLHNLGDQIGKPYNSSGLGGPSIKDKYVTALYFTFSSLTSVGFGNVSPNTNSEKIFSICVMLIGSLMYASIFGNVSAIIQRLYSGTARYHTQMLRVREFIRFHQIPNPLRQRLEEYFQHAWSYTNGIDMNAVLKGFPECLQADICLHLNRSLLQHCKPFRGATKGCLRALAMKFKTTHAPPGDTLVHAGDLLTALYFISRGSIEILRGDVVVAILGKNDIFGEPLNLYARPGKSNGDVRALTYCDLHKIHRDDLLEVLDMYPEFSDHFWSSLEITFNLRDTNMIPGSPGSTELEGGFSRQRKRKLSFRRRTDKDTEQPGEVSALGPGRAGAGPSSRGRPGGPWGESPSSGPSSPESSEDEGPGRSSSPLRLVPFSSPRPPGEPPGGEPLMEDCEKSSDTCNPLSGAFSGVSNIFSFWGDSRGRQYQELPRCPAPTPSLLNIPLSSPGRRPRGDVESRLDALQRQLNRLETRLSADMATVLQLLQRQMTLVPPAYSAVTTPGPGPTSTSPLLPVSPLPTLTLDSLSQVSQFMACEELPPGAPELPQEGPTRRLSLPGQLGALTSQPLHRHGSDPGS
row,Compound,hERG blockade
1,O=C(O)C(=Cc1ccc(O)cc1)c1cccc2ccccc12,0.955% (inactive)
2,Clc1ccc2c(N3CCC(CCC4CCN(c5ncnc6cc(Cl)ccc56)CC4)CC3)ncnc2c1,-8.41% (inactive)
3,NCC1OC(n2cnc3c(N)ncnc32)CC1O (centres undefined),-23.5% (active)
4,CC(CCC(=O)O)C1CCC2C3CCC4CC(O)CCC4(C)C3CCC12C (centres undefined),5.62% (inactive)
5,CC(C[n+]1ccccc1)=NN=C(N)N,12.9% (inactive)
6,Oc1ccc(Cn2c(-c3ccc(O)cc3)nc3ccccc32)cc1,9.19% (inactive)
7,CC(CO)(CO)Nc1ncnc2ccccc12,2.95% (inactive)
8,O=C(NCCO)c1ccc(Cl)cc1,5.8% (inactive)
9,O=C(O)CCC(=O)Nc1ccc2ccccc2c1,10% (inactive)
10,COC1C=COC2(C)Oc3c(C)c(O)c4c(O)c(cc(O)c4c3C2=O)NC(=O)C(C)=CC=CC(C)C(O)C(C)C(O)C(C)C(OC(C)=O)C1C (centres undefined),8.1% (inactive)
11,Nc1nc(-c2ccccc2)c(-c2ccccc2)c(-c2nc(N)nc(-c3ccccc3)c2-c2ccccc2)n1,1.5% (inactive)
12,Cc1ncc(CN=Cc2ccc(Cl)cc2)c(N)n1,6.55% (inactive)
13,N=C(N)c1ccc(-c2ccc(-c3ccc(C(=N)N)cc3)o2)cc1,38.8% (active)
14,COc1ccc(CC[N+]2(C)COc3cc4oc(=O)cc(C)c4cc3C2)cc1OC (centres undefined),11% (inactive)
15,NCCSCCc1ccccc1,-4.22% (inactive)
16,O=C(O)c1cc2c(cc1S(=O)(=O)O)C1C(C3C2C2(Cl)C(Cl)=C(Cl)C3(Cl)C2(Cl)Cl)C2(Cl)C(Cl)=C(Cl)C1(Cl)C2(Cl)Cl (centres undefined),3.63% (inactive)
17,O=S(=O)(O)CCCc1cccc2ccccc12,-12.8% (inactive)
18,Nc1cc(S(N)(=O)=O)ccc1SSc1ccc(S(N)(=O)=O)cc1N,-0.877% (inactive)
19,CN(N=Cc1ccccc1O)c1ccc2ccccc2n1,-0.991% (inactive)
20,CCN(CC)CC[n+]1ccc2c(C)c3[nH]c4ccccc4c3c(C)c2c1,36.7% (active)
21,COc1ccc(OC)c(-c2cc(C(=O)O)c3cc4ccccc4cc3n2)c1,-16.1% (inactive)
22,Cc1ccc(S(=O)(=O)OC2CCN(C)CC2)cc1,-11.1% (inactive)
23,CC(C)c1ccccc1S(=O)c1ccccc1C(C)(C)O (centres undefined),-9.35% (inactive)
24,NS(=O)(=O)c1cc(C(=O)O)c(O)c2ccccc12,2.98% (inactive)
25,N#CC(=CNc1ccccn1)C(=O)C1CC1,0.609% (inactive)
26,O=C(O)CC12CC3CC(CC(O)(C3)C1)C2,-8.63% (inactive)
27,O=C(O)CCC1(C(=O)O)CCC(=O)c2ccccc21 (centres undefined),6.22% (inactive)

row,Compound,hERG blockade
1,OC(COc1ccc(Cl)cc1Cl)CN1CCCC1 (centres undefined),17.2% (inactive)
2,NCCCc1ccc2oc3ccccc3c2c1,29.2% (active)
3,Cc1nnc(S(=O)(=O)c2ccc(N=Nc3c(N)nc(N)nc3N)cc2)s1,-0.733% (inactive)
4,O=C(O)c1c(-c2c3ccc(=O)cc-3oc3cc(O)ccc23)cc2ccccc2c1-c1ccccc1,11.7% (inactive)
5,c1ccc2sc(SCSc3nc4ccccc4s3)nc2c1,-7.22% (inactive)
6,COc1c2c(c3c(c1CCC(=O)O)OC(C)(C)C=C3)OC(C)(C)C=C2,-28.9% (active)
7,NC(Cc1c[nH]c2ccc([N+](=O)[O-])cc12)C(=O)O (centres undefined),7.32% (inactive)
8,Nc1ncnc2c1ncn2CCCCC(=O)O,-16.5% (inactive)
9,O=C(O)CC(Nc1ccccc1)C(=O)O (centres undefined),12.6% (inactive)
10,CC(C)Cn1cnc2c(SCc3ccc(Cl)cc3Cl)nc(N)nc21,20.1% (active)
11,O=C(O)c1nc2nc(Cl)c(Cl)nc2[nH]1,6.64% (inactive)
12,OC(c1cc(C(F)(F)F)nc2c(Cl)cc(Cl)cc12)C1CCCCN1 (centres undefined),28.7% (active)
13,N=C(N)SCc1cccc2c(=O)cc(-c3ccccc3)oc12,44.3% (active)
14,Cc1ncn(-c2ccccc2O)c1C,-3.27% (inactive)
15,Cc1ncc(CSC(=N)N)n1Cc1ccccc1,-16.6% (inactive)
16,O=C(SCc1cccc2ccccc12)c1ccc(Cl)cc1,-11.8% (inactive)
17,Oc1ccccc1CNCc1ccccc1O,23.5% (active)
18,Cn1c(=O)c2c(nc(Cc3ccccc3)n2CC(=O)O)n(C)c1=O,11.6% (inactive)
19,O=C(O)c1cccc2cccc(-c3cccc4cccc(C(=O)O)c34)c12,-6.19% (inactive)
20,Oc1ccccc1C(Sc1nc2ccccc2s1)Sc1nc2ccccc2s1,-6.16% (inactive)
21,O=C1C(Cl)=C(Nc2ccc(S(=O)(=O)Nc3ccccn3)cc2)C(=O)c2ccccc21,9.57% (inactive)
22,O=C(O)c1c(Br)c(Br)c(Br)c(Br)c1C1c2ccc(O)cc2Oc2cc(O)ccc21,2.46% (inactive)
23,Cc1cc(Cl)ccc1Nc1sc(C(=O)c2cc3cc(Cl)ccc3o2)c(N)c1C#N,24% (active)
24,Cc1ncc(CSc2ccccc2N)c(CO)c1O,-7.6% (inactive)
25,c1ccc(-c2cc(-c3cc(-c4ccccn4)[nH]n3)n[nH]2)nc1,6.68% (inactive)
26,Oc1cc(CN2COc3ccccc32)c(O)cc1CNC1CCCCC1,6.98% (inactive)
27,O=C(O)c1ccc(C(=O)c2ccccc2)c(C(=O)O)c1,1.04% (inactive)

row,Compound,hERG blockade
1,O=S(=O)(c1ccc2ccccc2c1)N1CCN(S(=O)(=O)c2ccc3ccccc3c2)CC1,-1.84% (inactive)
2,COc1ccc2c(c1)N(CCC1CCCCN1C)c1ccccc1S2 (centres undefined),59.1% (active)
3,COc1ccc2c(c1)CN(C(C)C1CCC3C4CCC5CC(O)CCC5(C)C4CCC31C)CO2 (centres undefined),51.3% (active)
4,O=C1OC2(c3ccc(O)cc3Oc3cc(O)ccc32)c2c1c(-c1ccccc1)c(-c1ccccc1)c(-c1ccccc1)c2-c1ccccc1,-2.77% (inactive)
5,O=C(CCN1CCCCC1)c1csc2ccccc12,6.4% (inactive)
6,NC(=O)CC(N)c1nn[nH]n1 (centres undefined),-2.74% (inactive)
7,O=C(O)C(Cc1ccccc1-c1ccccc1)C(=O)O,19.4% (inactive)
8,COc1ccc2c(c1)[n+]([O-])c(C(C)=NNC(N)=S)c(C)[n+]2[O-],-7.37% (inactive)
9,NS(=O)(=O)c1ccc(NCc2cnc3ccccc3c2)cc1,-4.82% (inactive)
10,CN(CC(=O)O)Cc1oc(CO)cc(=O)c1O,-29.8% (active)
11,Cc1ccc2ccccc2c1CSc1nc(N)nc2c1ncn2CC(C)C,13.9% (inactive)
12,O=C(O)c1ccc(C(=O)c2ccccc2C(=O)O)cc1C(=O)O,1.52% (inactive)
13,O=S(=O)(CC(O)C(Cl)(Cl)Cl)NNc1ccccc1 (centres undefined),-8.3% (inactive)
14,O=S1(=O)NC2CCC3NS(=O)(=O)NC4CCC(N1)N4S(=O)(=O)N23 (centres undefined),0.569% (inactive)
15,CN(C)CCNCCN,4.72% (inactive)
16,O=C(O)CCCN1CCCCC1,-19.4% (inactive)
17,NCCNC(=S)S,5.6% (inactive)
18,O=C(O)c1ccc(OCc2ccccc2)c(Cl)c1,4.92% (inactive)
19,NC(CC(=O)Nc1cc(C(F)(F)F)ccc1Cl)=NO,15.2% (inactive)
20,CCc1ccc2c(c1)N(CC(C)CN(C)C)c1ccccc1S2 (centres undefined),25.4% (active)
21,O=C(O)c1c2c(c(O)c3c1CN(C1CCCCC1)CO3)OCN(C1CCCCC1)C2,-1.92% (inactive)
22,CC(C)N1CCN(c2ccncc2S(=O)(=O)N2CCCCC2)CC1,4.4% (inactive)
23,NC(CC1=CS(=O)(=O)c2ccc(Cl)cc21)C(=O)O (centres undefined),0.214% (inactive)
24,CN(C)c1ccc(C(C#N)N2CCCN(C(C#N)c3ccc(N(C)C)cc3)C2c2ccc(N(C)C)cc2)cc1 (centres undefined),6% (inactive)
25,NC1(C(=O)O)CCCC1C(=O)O (centres undefined),-13.4% (inactive)
